Data from the supplement of paper PMC10849652.
Targets with a hit are over-represented here; the source holds about 7,900 in all. About 0.6% of all pairs of compound and target were hits. Values without a mark were called inactive.

Key:
Assay in all cases: log2 fold change, soluble protein after heating vs DMSO (PISA); higher = thermal stabilisation; K562 cells, 10 uM, 30 min; active = over 0.2 and 3.5 SD of the protein, either way, in both replicates (recomputed)
[1] = compound: Cc1ccc(NC(=O)c2ccc(CN3CC[C@H](N(C)C)C3)c(C(F)(F)F)c2)cc1Nc1nccc(-c2cncnc2)n1 [bafetinib]
Outline: (§1)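 Thermal stability values are relative to control samples and come from duplicates. They are expressed as log2 fold changes. For measurement, K562 cells (2×10^6 cells/mL) received 10 μM compound for 30 min, and aliquots were heated for 3 min over 48°C-58°C, pooled, and extracted at 4°C in PBS with 0.5% NP-40. Soluble protein, the supernatant after 21,000xg for 90 min, was quantified by TMTpro 16plex LC-MS/MS with equalised channel sums.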

[2] = compound: Cc1cccc(CC(=O)N2CCc3c2ccc(-c2cn(C)c4ncnc(N)c24)c3F)n1
Outline: as §1

[3] = compound: Cc1cn(-c2cc(NC(=O)c3ccc(C)c(Nc4nccc(-c5cccnc5)n4)c3)cc(C(F)(F)F)c2)cn1 [nilotinib]
Outline: as §1

[4] = compound: Cc1nc(Nc2n[nH]c3c2CN(C(=O)N[C@H](CN(C)C)c2ccccc2)C3(C)C)c2sccc2n1
Outline: as §1

[5] = compound: Cc1nc(Nc2ncc(C(=O)Nc3c(C)cccc3Cl)s2)cc(N2CCN(CCO)CC2)n1 [dasatinib]
Outline: as §1

[6] = compound: Cc1ncc(-c2ccnc(Nc3ccc(S(C)(=O)=O)cc3)n2)n1C(C)C
Outline: as §1

[7] = compound: Cn1cc(-c2ccc3c(c2)CCN3C(=O)Cc2cccc(C(F)(F)F)c2)c2c(N)ncnc21
Outline: as §1

[8] = compound: Cn1cc(-c2ccc3nnc(C(F)(F)c4ccc5ncccc5c4)n3n2)cn1
Outline: as §1

[9] = compound: Cn1cncc1[C@@](N)(c1ccc(Cl)cc1)c1ccc2c(c1)c(-c1cccc(Cl)c1)cc(=O)n2C [tipifarnib]
Outline: as §1

[10] = compound: FC(F)(F)c1ccc(/C=C/c2nc(COc3ccc(CCCCn4ccnn4)cc3)co2)cc1 [mubritinib]
Outline: as §1

[11] = compound: NC(=O)Nc1cc(-c2cccc(F)c2)sc1C(=O)N[C@H]1CCCNC1
Outline: as §1

[12] = compound: NC(=O)c1cnc(N[C@@H]2CCCC[C@@H]2N)nc1Nc1cccc(-n2nccn2)c1
Outline: as §1

[13] = compound: NC1(c2ccc(-c3nc4ccn5c(=O)[nH]nc5c4cc3-c3ccccc3)cc2)CCC1
Outline: as §1

[14] = compound: NCC(=O)Nc1ccc(-n2nc(C(F)(F)F)cc2-c2ccc3c(ccc4ccccc43)c2)cc1
Outline: as §1

[15] = compound: Nc1ccccc1NC(=O)c1ccc(CNC(=O)OCc2cccnc2)cc1 [entinostat]
Outline: as §1

[16] = compound: O=C(CCCCCCC(=O)Nc1ccccc1)NO [vorinostat]
Outline: as §1

[17] = compound: O=C(CCCCCCNC(=O)c1cnc(N(c2ccccc2)c2ccccc2Cl)nc1)NO [citarinostat]
Outline: as §1

[18] = compound: O=C(O)c1ccc2c(c1)nc(Nc1cccc(Cl)c1)c1ccncc12 [silmitasertib]
Outline: as §1

[19] = compound: O=C1NC(=O)C(c2cnc3ccccn23)=C1c1cn2c3c(cc(F)cc13)CN(C(=O)N1CCCCC1)CC2
Outline: as §1

[20] = compound: c1cc(OCCN2CCCCC2)cc(-c2n[nH]c3ccc(-c4nnc[nH]4)cc23)c1
Outline: as §1

Chain of UniProt Q9P0T7 (Q9P0T7 whole entry, looked up): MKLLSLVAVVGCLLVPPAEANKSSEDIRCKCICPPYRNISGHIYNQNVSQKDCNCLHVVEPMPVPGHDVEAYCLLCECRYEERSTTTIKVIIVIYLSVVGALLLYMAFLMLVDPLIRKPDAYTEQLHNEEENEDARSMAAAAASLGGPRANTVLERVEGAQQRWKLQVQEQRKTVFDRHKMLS
Chain of UniProt Q9H267 (Q9H267 whole entry, looked up): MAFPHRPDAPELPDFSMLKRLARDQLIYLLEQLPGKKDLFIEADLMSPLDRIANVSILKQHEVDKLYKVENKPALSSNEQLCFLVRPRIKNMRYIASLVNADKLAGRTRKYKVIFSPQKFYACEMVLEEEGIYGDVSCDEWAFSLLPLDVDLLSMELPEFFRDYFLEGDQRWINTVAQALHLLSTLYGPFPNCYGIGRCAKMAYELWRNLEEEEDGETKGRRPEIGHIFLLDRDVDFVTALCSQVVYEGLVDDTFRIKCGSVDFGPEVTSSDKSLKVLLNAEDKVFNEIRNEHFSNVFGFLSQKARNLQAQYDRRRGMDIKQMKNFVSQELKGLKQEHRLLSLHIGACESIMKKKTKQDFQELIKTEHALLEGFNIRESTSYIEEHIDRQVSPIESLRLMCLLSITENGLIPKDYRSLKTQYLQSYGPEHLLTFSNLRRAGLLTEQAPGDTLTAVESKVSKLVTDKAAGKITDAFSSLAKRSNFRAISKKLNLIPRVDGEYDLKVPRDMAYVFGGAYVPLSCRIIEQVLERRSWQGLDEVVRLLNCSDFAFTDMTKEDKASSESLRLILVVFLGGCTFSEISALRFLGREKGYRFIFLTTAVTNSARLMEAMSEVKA
Chain of UniProt Q9BTX3 (Q9BTX3 whole entry, looked up): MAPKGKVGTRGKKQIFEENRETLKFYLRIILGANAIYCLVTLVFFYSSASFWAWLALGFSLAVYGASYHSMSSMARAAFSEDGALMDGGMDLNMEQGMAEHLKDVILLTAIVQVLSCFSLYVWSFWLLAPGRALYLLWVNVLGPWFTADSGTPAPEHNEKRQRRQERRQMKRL
Chain of UniProt O95155 (O95155 whole entry, looked up): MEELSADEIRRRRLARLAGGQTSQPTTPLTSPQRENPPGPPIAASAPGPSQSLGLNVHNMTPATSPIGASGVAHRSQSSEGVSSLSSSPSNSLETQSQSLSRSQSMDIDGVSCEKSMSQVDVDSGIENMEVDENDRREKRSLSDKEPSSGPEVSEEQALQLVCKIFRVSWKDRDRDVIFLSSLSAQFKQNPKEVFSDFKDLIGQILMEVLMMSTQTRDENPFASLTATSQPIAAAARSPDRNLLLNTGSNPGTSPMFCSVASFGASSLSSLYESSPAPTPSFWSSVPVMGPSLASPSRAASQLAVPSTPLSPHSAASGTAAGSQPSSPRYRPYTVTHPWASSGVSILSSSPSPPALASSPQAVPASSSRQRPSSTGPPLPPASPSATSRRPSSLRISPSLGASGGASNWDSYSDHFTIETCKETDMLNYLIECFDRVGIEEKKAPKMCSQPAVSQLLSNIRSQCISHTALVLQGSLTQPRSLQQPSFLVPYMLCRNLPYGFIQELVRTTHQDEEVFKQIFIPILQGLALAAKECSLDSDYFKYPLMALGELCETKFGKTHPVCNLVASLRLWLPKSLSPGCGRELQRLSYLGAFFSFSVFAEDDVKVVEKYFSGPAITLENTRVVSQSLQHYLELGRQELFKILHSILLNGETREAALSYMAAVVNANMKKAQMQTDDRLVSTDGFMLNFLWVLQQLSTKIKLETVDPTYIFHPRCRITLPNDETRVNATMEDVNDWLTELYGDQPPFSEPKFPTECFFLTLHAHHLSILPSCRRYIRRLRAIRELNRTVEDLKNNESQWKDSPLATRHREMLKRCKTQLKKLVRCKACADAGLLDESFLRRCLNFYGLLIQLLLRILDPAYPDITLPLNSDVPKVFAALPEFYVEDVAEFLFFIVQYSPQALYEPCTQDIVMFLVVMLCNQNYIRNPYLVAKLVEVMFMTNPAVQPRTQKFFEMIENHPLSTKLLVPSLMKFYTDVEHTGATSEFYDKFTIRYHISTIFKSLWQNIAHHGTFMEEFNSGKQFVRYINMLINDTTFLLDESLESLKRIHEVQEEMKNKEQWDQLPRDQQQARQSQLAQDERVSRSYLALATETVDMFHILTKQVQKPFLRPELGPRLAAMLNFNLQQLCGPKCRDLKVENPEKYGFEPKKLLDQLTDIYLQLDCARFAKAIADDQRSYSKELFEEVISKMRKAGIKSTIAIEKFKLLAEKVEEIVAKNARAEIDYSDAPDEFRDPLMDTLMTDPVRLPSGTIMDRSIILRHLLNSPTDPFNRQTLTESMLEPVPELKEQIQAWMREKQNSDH
Chain of UniProt Q92973 (Q92973 whole entry, looked up): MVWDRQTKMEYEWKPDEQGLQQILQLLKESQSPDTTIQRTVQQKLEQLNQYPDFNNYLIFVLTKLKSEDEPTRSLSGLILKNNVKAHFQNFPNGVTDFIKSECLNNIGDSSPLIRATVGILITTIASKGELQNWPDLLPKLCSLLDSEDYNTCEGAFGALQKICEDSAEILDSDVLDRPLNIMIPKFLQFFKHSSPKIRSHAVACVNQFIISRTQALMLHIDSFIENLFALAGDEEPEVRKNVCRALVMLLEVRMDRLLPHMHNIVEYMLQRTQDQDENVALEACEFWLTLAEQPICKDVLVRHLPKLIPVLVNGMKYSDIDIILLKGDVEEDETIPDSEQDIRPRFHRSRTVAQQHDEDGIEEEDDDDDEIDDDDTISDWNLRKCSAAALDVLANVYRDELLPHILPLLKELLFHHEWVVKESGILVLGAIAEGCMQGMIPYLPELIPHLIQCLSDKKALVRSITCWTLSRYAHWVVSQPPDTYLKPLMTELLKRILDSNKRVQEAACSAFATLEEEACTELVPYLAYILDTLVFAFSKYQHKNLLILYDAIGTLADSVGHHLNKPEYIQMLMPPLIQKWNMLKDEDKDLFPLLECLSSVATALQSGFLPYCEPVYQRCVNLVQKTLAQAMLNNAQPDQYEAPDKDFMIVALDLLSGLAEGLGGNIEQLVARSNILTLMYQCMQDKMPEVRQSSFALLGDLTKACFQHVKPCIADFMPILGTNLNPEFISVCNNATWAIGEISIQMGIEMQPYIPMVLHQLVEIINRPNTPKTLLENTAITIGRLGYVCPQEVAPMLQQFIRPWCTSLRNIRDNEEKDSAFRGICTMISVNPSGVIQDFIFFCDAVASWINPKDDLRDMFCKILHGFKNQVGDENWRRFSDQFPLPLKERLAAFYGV
Chain of UniProt Q9BZH6 (Q9BZH6 whole entry, looked up): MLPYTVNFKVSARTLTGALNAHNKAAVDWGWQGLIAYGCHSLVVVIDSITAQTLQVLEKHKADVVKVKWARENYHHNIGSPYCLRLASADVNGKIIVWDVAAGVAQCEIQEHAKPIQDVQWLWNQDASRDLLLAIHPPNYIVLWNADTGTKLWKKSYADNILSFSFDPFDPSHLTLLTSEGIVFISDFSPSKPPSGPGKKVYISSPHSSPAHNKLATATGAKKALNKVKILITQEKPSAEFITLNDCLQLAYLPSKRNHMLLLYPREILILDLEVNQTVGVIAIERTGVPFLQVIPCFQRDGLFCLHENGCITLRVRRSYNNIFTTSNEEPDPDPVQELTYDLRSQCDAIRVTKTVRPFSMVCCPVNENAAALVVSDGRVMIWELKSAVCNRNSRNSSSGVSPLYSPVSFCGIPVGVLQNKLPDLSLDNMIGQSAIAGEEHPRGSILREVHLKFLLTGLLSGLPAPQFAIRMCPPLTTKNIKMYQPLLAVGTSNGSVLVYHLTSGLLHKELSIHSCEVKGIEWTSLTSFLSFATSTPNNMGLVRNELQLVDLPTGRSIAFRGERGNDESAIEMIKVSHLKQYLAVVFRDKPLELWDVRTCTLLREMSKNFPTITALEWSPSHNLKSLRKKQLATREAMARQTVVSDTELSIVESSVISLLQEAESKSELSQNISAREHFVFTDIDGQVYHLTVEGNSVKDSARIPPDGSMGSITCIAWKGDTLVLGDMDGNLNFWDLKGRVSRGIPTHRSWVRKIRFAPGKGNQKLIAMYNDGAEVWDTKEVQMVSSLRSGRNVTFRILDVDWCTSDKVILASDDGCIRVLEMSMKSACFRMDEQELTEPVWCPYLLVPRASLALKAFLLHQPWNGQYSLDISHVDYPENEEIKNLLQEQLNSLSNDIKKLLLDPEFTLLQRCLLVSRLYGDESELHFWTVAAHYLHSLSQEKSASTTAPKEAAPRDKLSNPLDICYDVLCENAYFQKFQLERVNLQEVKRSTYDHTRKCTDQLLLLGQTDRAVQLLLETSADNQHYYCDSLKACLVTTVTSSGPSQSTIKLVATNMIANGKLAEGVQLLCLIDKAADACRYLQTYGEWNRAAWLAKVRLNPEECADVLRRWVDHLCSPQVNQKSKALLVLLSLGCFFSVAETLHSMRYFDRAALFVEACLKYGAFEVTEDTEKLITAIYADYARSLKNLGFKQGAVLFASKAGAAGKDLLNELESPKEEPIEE
Chain of UniProt Q9BXJ8 (Q9BXJ8 whole entry, looked up): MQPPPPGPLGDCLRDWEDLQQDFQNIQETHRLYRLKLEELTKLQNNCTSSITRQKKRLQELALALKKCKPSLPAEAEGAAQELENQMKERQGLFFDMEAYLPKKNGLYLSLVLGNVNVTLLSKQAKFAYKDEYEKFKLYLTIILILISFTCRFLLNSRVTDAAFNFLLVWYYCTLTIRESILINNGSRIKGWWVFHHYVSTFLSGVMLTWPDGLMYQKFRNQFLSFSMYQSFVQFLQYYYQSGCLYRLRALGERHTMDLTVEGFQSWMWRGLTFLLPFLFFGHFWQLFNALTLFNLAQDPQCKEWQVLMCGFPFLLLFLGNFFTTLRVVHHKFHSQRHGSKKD
Chain of UniProt P51809 (P51809 whole entry, looked up): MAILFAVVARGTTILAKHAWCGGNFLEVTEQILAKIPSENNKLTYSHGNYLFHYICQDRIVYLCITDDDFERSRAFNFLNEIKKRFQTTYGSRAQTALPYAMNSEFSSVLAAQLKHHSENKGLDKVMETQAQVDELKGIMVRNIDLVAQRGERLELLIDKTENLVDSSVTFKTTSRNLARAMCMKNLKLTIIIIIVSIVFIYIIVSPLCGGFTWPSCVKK

| Target | log2 fold change [1] | log2 fold change [2] | log2 fold change [3] | log2 fold change [4] | log2 fold change [5] | log2 fold change [6] | log2 fold change [7] | log2 fold change [8] | log2 fold change [9] | log2 fold change [10] | log2 fold change [11] | log2 fold change [12] | log2 fold change [13] | log2 fold change [14] | log2 fold change [15] | log2 fold change [16] | log2 fold change [17] | log2 fold change [18] | log2 fold change [19] | log2 fold change [20] |
| --- | --- | --- | --- | --- | --- | --- | --- | --- | --- | --- | --- | --- | --- | --- | --- | --- | --- | --- | --- | --- |
| TMEM161A (UniProt Q9NX61) | -0.156 | 0.043 | -0.157 | 0.023 | -0.09 | -0.021 | -0.05 | -0.025 | -0.165 | 0.027 | 0.043 | 0.012 | -0.132 | -0.101 | 0.049 | 0.006 | 0.083 | -0.023 | -0.009 | -0.098 |
| UBE2E3 (UniProt Q969T4) | -0.029 | -0.029 | -0.126 | 0.023 | -0.113 | 0.025 | -0.028 | -0.004 | -0.131 | 0.056 | -0.007 | -0.052 | -0.155 | -0.106 | 0.051 | 0.103 | 0.063 | -0.016 | 0.023 | -0.007 |
| TNPO1 (UniProt Q92973) | -0.104 | 0.022 | -0.037 | -0.128 | -0.067 | -0.079 | -0.034 | 0.009 | -0.026 | 0.005 | 0.003 | -0.039 | -0.157 | -0.06 | 0.044 | 0.051 | 0.033 | 0.025 | -0.021 | -0.066 |
| TMEM9 (UniProt Q9P0T7) | 0.028 | -0.048 | -0.017 | -0.022 | -0.087 | -0.037 | 0.057 | -0.007 | -0.068 | 0.025 | -0.008 | 0.047 | -0.113 | 0.063 | -0.026 | -0.053 | 0.1 | -0.044 | -0.031 | 0.065 |
| TMEM214 (UniProt Q6NUQ4) | 0.017 | 0.029 | -0.117 | -0.02 | -0.071 | 0.023 | -0.022 | -0.041 | -0.047 | 0.005 | -0.01 | 0.049 | -0.003 | 0.022 | 0.003 | 0.047 | -0.01 | 0.006 | 0.02 | -0.022 |
| TRMT10A (UniProt Q8TBZ6) | 0.006 | -0.022 | 0.005 | -0.018 | -0.059 | -0.002 | 0.104 | 0.008 | -0.022 | 0.05 | 0.015 | -0.005 | -0.075 | -0.109 | -0.039 | -0.003 | -0.013 | -0.023 | 0.007 | -0.02 |
| TMEM120A (UniProt Q9BXJ8) | 0.454 (active) | -0.054 | -0.009 | -0.038 | 0.046 | -0.09 | 0.053 | 0.057 | 0.011 | 0.048 | 0.229 | 0.089 | 0.058 | 0.091 | 0.002 | 0.1 | 0.252 | -0.124 | 0.185 | 0.082 |
| WDR11 (UniProt Q9BZH6) | 0.063 | -0.067 | -0.229 | 0.051 | 0.056 | -0.121 | -0.018 | 0.046 | 0.038 | 0.051 | 0.039 | -0.164 | -0.087 | -0.192 | -0.024 | -0.007 | -0.067 | -0.025 | -0.016 | -0.036 |
| VPS33B (UniProt Q9H267) | 0.01 | 0.04 | -0.056 | -0.158 | -0.209 | 0.099 | 0.017 | -0.069 | -0.107 | 0.054 | -0.013 | -0.154 | -0.118 | -0.018 | 0.094 | 0.072 | 0.076 | -0.011 | 0.017 | -0.057 |
| WBP4 (UniProt O75554) | -0.043 | 0.14 | 0.001 | -0.006 | 0.014 | -0.023 | 0.037 | 0.047 | 0.023 | 0.06 | 0.28 (active) | 0.079 | 0.006 | 0.111 | 0.058 | 0.098 | 0.055 | -0.026 | 0 | -0.007 |
| VAMP7 (UniProt P51809) | -0.066 | 0.025 | -0.034 | -0.04 | 0.002 | 0.023 | 0.017 | 0.086 | -0.04 | 0.003 | -0.029 | 0.001 | -0.176 | -0.069 | 0.009 | 0.025 | 0.086 | 0.027 | -0.058 | 0.026 |
| UBAP2L isoform 5 (UniProt Q14157) | -0.044 | -0.02 | -0.003 | -0.015 | 0.005 | 0.007 | 0.011 | -0.003 | -0.028 | 0.024 | 0.017 | -0.004 | -0.013 | 0.001 | -0.016 | -0.016 | 0.013 | -0.007 | -0.029 | 0.023 |
| UBE4B isoform 4 (UniProt O95155) | -0.003 | 0.053 | -0.051 | -0.011 | -0.069 | -0.024 | -0.019 | -0.011 | -0.024 | 0.032 | 0.005 | -0.055 | -0.113 | -0.056 | 0.019 | 0.023 | 0.02 | 0.042 | -0.082 | -0.014 |
| TMEM208 (UniProt Q9BTX3) | -0.131 | 0.097 | -0.101 | 0.092 | -0.19 | 0.185 | -0.024 | 0.01 | -0.223 | 0.062 | 0.038 | -0.133 | -0.28 | -0.181 | -0.01 | 0.187 | 0.036 | 0.048 | 0.02 | -0.09 |
| UFD1 isoform 1 (UniProt Q92890) | -0.007 | 0.01 | 0.025 | -0.019 | 0.031 | -0.003 | 0.006 | 0.002 | -0.046 | 0.041 | -0.001 | -0.015 | -0.03 | -0.001 | 0.01 | 0.003 | 0.061 | -0.014 | 0.014 | 0.034 |
